Shown are actives, neighbours in structure and some others; about 4.8% of the full set was active somewhere.
DAX1 inh-1 = DAX1 (NR0B1) inhibitors on StAR promoter, primary screen, cell-based, luminescence, SF-1 (NR5A1), full-length DAX-1 | HEK293T StAR-luciferase reporter, SF-1/DAX-1 repression relief | inhibition, % at 6.8 µM | 1.1% of 370,000 active | AID 652010, 2013;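 active = inhibition above the mean over all tested compounds plus 3 SD, cut at about 3.6% in these data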;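 note: higher inhibition means more luminescence from relief of DAX-1 repression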
Rev-erbA mod = modulators of Rev-erb alpha DNA binding, primary screen, biochemical, FITC-DNA, fluorescence polarization, uHTS; Nuclear receptor subfamily 1 group D member 1 (Homo sapiens), P20393; Rev-erbα–FITC-DNA binding, 90 min; activity, % at 10 µM; 0.79% of 370,000 active; AID 1259318, 2017;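 active = activity above about 14%, limit read from the data; passing the limit was not always enough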
Target sequence (P20393 whole entry, looked up): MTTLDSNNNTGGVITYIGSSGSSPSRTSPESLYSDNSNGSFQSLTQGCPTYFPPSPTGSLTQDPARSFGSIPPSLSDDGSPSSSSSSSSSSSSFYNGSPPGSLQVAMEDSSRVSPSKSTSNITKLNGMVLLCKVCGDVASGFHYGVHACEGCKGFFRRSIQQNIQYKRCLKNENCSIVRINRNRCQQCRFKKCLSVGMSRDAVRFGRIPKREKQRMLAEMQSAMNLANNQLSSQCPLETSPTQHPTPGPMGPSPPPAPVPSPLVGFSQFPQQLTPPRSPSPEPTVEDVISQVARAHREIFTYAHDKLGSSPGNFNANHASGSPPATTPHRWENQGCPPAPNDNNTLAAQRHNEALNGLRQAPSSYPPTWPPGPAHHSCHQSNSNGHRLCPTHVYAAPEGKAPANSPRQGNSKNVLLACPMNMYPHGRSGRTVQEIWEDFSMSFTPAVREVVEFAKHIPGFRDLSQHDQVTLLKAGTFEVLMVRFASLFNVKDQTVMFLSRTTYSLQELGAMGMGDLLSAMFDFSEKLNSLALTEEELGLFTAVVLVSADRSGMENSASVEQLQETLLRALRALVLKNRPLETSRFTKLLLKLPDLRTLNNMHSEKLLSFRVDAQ
ssDAF-12 act = S. stercoralis DAF-12 nuclear receptor activators, primary screen, cell-based, luminescence, HEK293, GRIP1 co-expression, lit1-tk-luc. HEK293 ssDAF-12/GRIP1 lit1-tk-luc reporter; % of 3 µM dafachronic acid response. activation, % at 6.8 µM. 1% of 370,000 active. AID 652126, 2013;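 active = activation above the mean over all tested compounds plus 3 SD, cut at about 0.9% in these data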
hcDAF12 agonist = H. contortus DAF-12 nuclear receptor activators, primary screen, cell-based, luminescence, HEK293, lit1-tk-luc reporter; HEK293 hcDAF-12 lit1-tk-luc reporter; 0% DMSO, 100% Δ7-dafachronic acid; activation, % at 6.8 µM; 1.4% of 370,000 active; AID 652067, 2013;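 active = activation above the mean of all tested compounds plus 3 SD, cut at about 5.5% in these data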
hgDAF-12 ag = H. glycines DAF-12 receptor agonists, primary screen, cell-based, luminescence, HEK293, GAL4 fusion, UAS-luciferase; 1.8% of 370,000 active; activation, % at 6.8 µM; AID 687014, 2013; HEK293 GAL4-hgDAF12 UAS-luciferase reporter, agonist luminescence; normalized to butyrate control; Nuclear hormone receptor DAF-12 (Heterodera glycines), GAL4 fusion;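 active = activation above a cutoff set at the mean of all screened compounds plus 3 SD, cut at about 10% in these data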
DAX1 inh-2 = DAX1 (NR0B1) inhibitors, primary screen, cell-based, HEK293, Gal4-DAX1, luciferase luminescence; Nuclear receptor subfamily 0 group B member 1 (Homo sapiens), P51843; HEK293 Gal4-DAX1 luciferase reporter; inhibition, % at 6.75 µM; 0.99% of 340,000 active;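 active = inhibition above the mean over all tested compounds plus 3 SD, cut at about 4.2% in these data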;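 note: inhibition shows as a rise in luminescence from relieved DAX1 repression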
NR1D1 mod conf = modulators of Rev-erb alpha DNA binding, confirmation, biochemical, FITC-DNA, fluorescence polarization, single point; shares compounds with Rev-erbA mod; 90 min; activation, % at 25 µM; 61% of 3,000 active; AID 1259319, 2017;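 active = activation at or above a set limit, or at least 3 SD above the negative control mean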
RORg DNA counter = modulation of RORgamma DNA binding, dose response, counter-screen for Rev-erb alpha modulator project, biochemical, fluorescence polarization, FITC-DNA; IC50, µM; purified RORgamma protein-FITC-DNA binding; shares compounds with Rev-erbA mod; 8% of 910 active;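 active = Compounds whose fitted half-maximal concentration for disrupting protein-DNA binding is below 10 micromolar; the record names Rev-erb in its text, so the target is in doubt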
Each line names hits and unclear results; the compound was inactive in the other large screens (follow-up assays come after a bar, where shown).

COc1ccc(C(=O)Nc2cc(Cl)c(Br)cc2C(=O)O)cc1	none (no result: DAX1 inh-1, DAX1 inh-2)
N[C@H](C(=O)Nc1ccc(Cl)cc1C(=O)c1ccc[nH]1)c1ccccc1	none (no result: DAX1 inh-1, DAX1 inh-2)
O=C(c1cccc(Oc2ccccc2)c1)N1CCC(Oc2cccnc2)CC1	none (no result: DAX1 inh-2)
CN(C)c1ccc(/C=C(/C#N)C(=O)NCc2ccccc2)o1	Rev-erbA mod 32.8 | NR1D1 mod conf inactive
Cc1cccc(C)c1NC(=O)CN1CCNCC1	none
Cn1cc(C(=O)c2ccccc2)cc1-c1nc2ccccc2n1C	none
O=C(NN=Cc1ccccc1C(F)(F)F)c1cc(-c2ccc(Cl)cc2)n[nH]1	none (no result: DAX1 inh-2)
COC(=O)C1=C(C)N(Cc2ccc(C(F)(F)F)cc2)C(=NCc2ccccc2C(F)(F)F)NC1c1ccc(C(F)(F)F)cc1 (stereo not drawn)	none (no result: DAX1 inh-2)
NC(=O)c1cccnc1Nc1cccc(F)c1	none
CCCCN1C(=O)/C(=C/C=C2/CC(C)(C)CN2C)SC1=S	Rev-erbA mod 84 | NR1D1 mod conf 95 | RORg DNA counter 9.8
CN(/N=C/c1cccnc1)c1cnn(-c2ccc(F)c(Cl)c2)c(=O)c1Cl	Rev-erbA mod 25.9 | NR1D1 mod conf inactive
CN(C(=S)NC(=O)/C=C/c1ccc(F)cc1)C1CCCCC1	none
CC(=O)C1=C(C)N(Cc2ccc(F)cc2)C(=S)NC1c1ccc(Cl)cc1 (stereo not drawn)	none (no result: DAX1 inh-2)
CCOc1ccc(C(=O)Nc2ccc(C(F)(F)F)n(C)c2=O)cc1	Rev-erbA mod 35.1 | NR1D1 mod conf inactive
Cc1ccc(NC(=O)[C@@H](Cc2ccccc2)NC(=O)[C@H]2O[C@@H](n3ccc(=O)[nH]c3=O)[C@H](O)[C@@H]2O)cc1C	none (no result: DAX1 inh-2)
COc1ccccc1N=Nc1nc(-c2ccccc2)c(-c2ccccc2)[nH]1	Rev-erbA mod 35 | NR1D1 mod conf 41 | RORg DNA counter 1.1
O=C(CSc1nc2c(c(C(F)(F)F)n1)CCc1ccccc1-2)NCc1ccc(F)cc1	Rev-erbA mod 59.9 | NR1D1 mod conf inactive
N#Cc1cc2cc3c(cc2nc1Cl)OCCO3	Rev-erbA mod 27 | NR1D1 mod conf 22
CCOc1ccccc1NC(=O)CSc1ncnc2c1oc1ccccc12	Rev-erbA mod active | NR1D1 mod conf active
COC(=O)C1=C(C)N(Cc2cccc(C(F)(F)F)c2)C(=NCC2CC2)NC1c1cccc(Cl)c1 (stereo not drawn)	none (no result: DAX1 inh-2)
Cc1ccccc1NC(=O)CSc1nc(N)c(C#N)c(-c2cccs2)c1C#N	Rev-erbA mod 126.1 | NR1D1 mod conf 95.3
COc1cccc(N(C)C(=O)[C@@H](C2CC2)[C@@H](O)c2ccc(Cl)cc2)c1	none (no result: DAX1 inh-2)
Brc1cccc(-c2nc3cccnc3nc2-c2cccc(Br)c2)c1	Rev-erbA mod 13.8 | NR1D1 mod conf inactive
Cc1cc(-c2ccccc2)[nH]c(=O)c1S(=O)(=O)c1ccc(Cl)cc1	Rev-erbA mod 51.0 | NR1D1 mod conf 20.8
Cc1nn(C)c(C)c1NC(=O)CSc1nc(Cc2ccccc2)nc2c1cnn2-c1ccccc1	Rev-erbA mod 181 | NR1D1 mod conf 76
COCCn1c(SCC(=O)N2CC(=O)Nc3ccccc32)nc2ccccc2c1=O	none
CCC(=O)c1cn(CC(=O)Nc2cccc(C)c2)c2ccccc12	Rev-erbA mod 52 | NR1D1 mod conf 45 | RORg DNA counter inactive
CCCCS(=O)(=O)NCC1CCN(C(=O)C(=O)c2cc3ccccc3o2)CC1	none (no result: DAX1 inh-2)
c1ccc(Cn2ccc3ccc(-c4ccc5ccn(Cc6cccc(-c7ccsc7)c6)c5c4)cc32)cc1	Rev-erbA mod 30.7 (no result: DAX1 inh-2) | NR1D1 mod conf 16.5
O=C1c2cccc3c(O)ccc(c23)C(=O)N1c1ccc(Cl)cc1	Rev-erbA mod 59.9 | NR1D1 mod conf 53.1 | RORg DNA counter 9.4
O=C(OCC(=O)N1CCCc2ccccc21)c1cc(Br)ccc1O	Rev-erbA mod 36 | NR1D1 mod conf 26
CCOC(=O)N(C)[C@H]1C[C@H]2c3cc(-c4ccccc4C)ccc3CCN2C[C@H]1[C@H](C)O	none (no result: DAX1 inh-2)
N#Cc1ccc(S(=O)(=O)N2CCCc3nc(-c4ccccc4)ccc32)cc1	none (no result: DAX1 inh-2)
Cc1nc(SCC(=O)Nc2ccccc2)c2oc3ccccc3c2n1	Rev-erbA mod 781.5 | NR1D1 mod conf 665.8 | RORg DNA counter inactive
CN1OC[C@@H]2CN(C(=O)c3ccc([N+](=O)[O-])cc3)[C@H](c3ccccc3Br)C[C@@H]21	none (no result: DAX1 inh-2)
Cc1cccc(Cl)c1-n1nnnc1C1(C)CSCC(=O)N1Cc1ccc(F)cc1 (stereo not drawn)	none (no result: DAX1 inh-2)
COc1ccc(C(=O)Nc2nc3ccc(S(C)(=O)=O)cc3s2)cc1	Rev-erbA mod 27 | NR1D1 mod conf inactive
O=[N+]([O-])c1ccc(Cl)c(S(=O)(=O)Nc2ccc3cn[nH]c3c2)c1	none
CCOC(=O)c1cnc2c(cnn2C)c1NCc1ccc(OC)cc1	Rev-erbA mod 27.5 | NR1D1 mod conf 22.0
N#Cc1cccc(Cn2ccc3ccc(-c4ccc5ccn(Cc6cccc(C#N)c6)c5c4)cc32)c1	Rev-erbA mod 58.9 (no result: DAX1 inh-2) | NR1D1 mod conf 37.5 | RORg DNA counter 2.54
COc1ccc(N(CC(=O)NCCSc2ccccn2)S(C)(=O)=O)cc1	none
Cc1ccc(CSc2ccc(-c3cccs3)nn2)cc1	none
CC1Cc2ccccc2N1C(=O)COC(=O)c1cccc(Br)c1 (stereo not drawn)	none
Cc1cn2c(N)c(C=C3C=C(Cl)C(=O)C(Cl)=C3)c(=O)nc2s1	Rev-erbA mod 26 | NR1D1 mod conf inactive
O=C1N2CCc3ccccc3C2CS(=O)(=O)N1CCc1ccccc1 (stereo not drawn)	none (no result: DAX1 inh-2)
CCOC(=O)C1(C(=O)OCC)N=C(c2ccccc2)C=C1c1ccccc1	none (no result: DAX1 inh-2)
O=C(c1ccc(Cl)c(Cl)c1)N1CCN(c2ccccn2)CC1	none
Cc1noc(C)c1S(=O)(=O)N1CCCc2nc(-c3ccc(F)cc3)ccc21	none (no result: DAX1 inh-2)
